According to PubChem BioAssay (NCATS):
Inconclusive results are not listed. Values without a mark were called inactive. The source made the active and inactive calls. Calls come from the whole dose curve; tested in HEK293 reporter line. Peptide text beside a SMILES is read from it.

Test: qHTS for Inhibitors of the Functional Ribonucleoprotein Complex (vRNP) of Lassa (LASV) Arenavirus: LASV Primary Screen - GLuc reporter signal (AID 1347082); note: nearly all actives have a fitted effect of over 60% in size
Details: LASV minigenome vRNP, Gaussia luciferase reporter; series mostly up to 57.5 µM; activity change, negative = inhibition: at the top concentration
% is set by controls: 0 for no effect and ±100 for the full control effect; potency is the fitted concentration of half-maximal effect.

Going from `CC[N+](CC)(CCNC(=O)C(=O)NCC[N+](CC)(CC)Cc1ccccc1Cl)Cc1ccccc1Cl` to `O=C(Oc1ccccc1C(=O)O)c1ccccc1O`, the “activity change, negative = inhibition” value rises from -4.65% to -1.01%.

First: O=C(O)c1cc(O)c(O)c(O)c1
Second: O=C(O)c1ccccc1OP(=O)(O)O
The “activity change, negative = inhibition” value of the first is higher: 1.63% for the first, -14.1% for the second.

Compared with `O=C(O)c1ccccc1-c1ccc(C(F)(F)F)cc1`, `Cc1c(Nc2ncccc2C(=O)O)cccc1C(F)(F)F` is higher in “activity change, negative = inhibition” value: -13.2% for the first, -0.0781% for the second.

Going from `CN(C)C(=O)COC(=O)Cc1ccc(OC(=O)c2ccc(N=C(N)N)cc2)cc1` to `O=C(Oc1ccccc1)c1ccccc1O`, the “activity change, negative = inhibition” value rises from -1.18% to 0.0274%.

Compared with `COc1c(N2C[C@@H]3CCCN[C@@H]3C2)c(F)cc2c(=O)c(C(=O)O)cn(C3CC3)c12`, `CC(=O)NC[C@H]1CN(c2ccc(N3CCOCC3)c(F)c2)C(=O)O1` is lower in “activity change, negative = inhibition” value: 2.49% for the first, -4.24% for the second.

Going from `Nc1nc(Cl)nc2c1ncn2[C@@H]1O[C@H](CO)[C@@H](O)[C@@H]1F` to `Cc1cc(NS(=O)(=O)c2ccc(N)cc2)nc(C)n1`, the “activity change, negative = inhibition” value rises from -7.54% to -5.19%.

Compared with `CC(O)C(=O)O` (centres undefined), `O=C1CC[C@@H](C(=O)O)N1` is lower in “activity change, negative = inhibition” value: 6.93% for the first, -6.57% for the second.

First: NC(=O)c1ccc([N+](=O)[O-])cc1Cl
Second: Cn1c([N+](=O)[O-])cnc1COC(N)=O
The “activity change, negative = inhibition” value of the first is lower: -0.352% for the first, 1.77% for the second.

Compared with `CC(C)(C)c1cc(C=O)cc(C(C)(C)C)c1O`, `CC(C)(C)C1CCC(CC2=C(O)c3ccccc3C(=O)C2=O)CC1` (centres undefined) is lower in “activity change, negative = inhibition” value: 1.1% for the first, -3.98% for the second.

First: CCC(C)(CN(C)C)OC(=O)c1ccccc1 (centres undefined)
Second: CCC(C(=O)OCCN(CC)CC)c1ccccc1 (centres undefined)
The “activity change, negative = inhibition” value of the first is lower: -4.41% for the first, 5.47% for the second.

First: Cc1ccc2ccc(Cl)cc2n1
Second: COc1ccc(Cc2cnc(N)nc2N)cc1OC
The “activity change, negative = inhibition” value of the first is lower: 2.51% for the first, 4.52% for the second.

First: CO[C@@]1(NC(=O)Cc2cccs2)C(=O)N2C(C(=O)O)=C(COC(N)=O)CS[C@@H]21
Second: NC(=O)NC(=O)Cc1ccccc1
The “activity change, negative = inhibition” value of the first is lower: -4.39% for the first, -1.2% for the second.

First: COc1cc(C(=O)OC(COCCC(C)C)CN2CCOCC2)cc(OC)c1OC (centres undefined)
Second: CC(=O)Nc1ccc(OCC(O)CNC(C)C)cc1 (centres undefined)
The “activity change, negative = inhibition” value of the first is lower: 1.51% for the first, 4.46% for the second.

Compared with `O=C1c2ccccc2CCc2ccccc21`, `Cc1cc(=O)oc2cc(O[C@@H]3SC[C@@H](O)[C@H](O)[C@H]3O)ccc12` is lower in “activity change, negative = inhibition” value: 1.45% for the first, -1.09% for the second.

In the case of `CCNC(=O)[C@@H]1CCCN1C(=O)[C@H](CCCN=C(N)N)NC(=O)[C@H](CC(C)C)NC(=O)CNC(=O)[C@H](Cc1ccc(O)cc1)NC(=O)[C@H](CO)NC(=O)[C@H](Cc1c[nH]c2ccccc12)NC(=O)[C@H](Cc1cnc[nH]1)NC(=O)[C@@H]1CCC(=O)N1` (HELM PEPTIDE1{[Glp].H.W.S.Y.G.L.R.P.[CCN[*:1]]}$$$$V2.0), the “activity change, negative = inhibition” value is reported as -3.9%.

In the case of `CCCCCCCCCCCCCCCC(=O)NCCO`, the Potency is reported as “inactive”.
With `O=C(O)c1cc(=O)c2c(OCC(O)COc3cccc4oc(C(=O)O)cc(=O)c34)cccc2o1` the Potency was “inactive”.
With `CC(C)(Oc1ccc(C2CC2(Cl)Cl)cc1)C(=O)O` (centres undefined) the Potency was “inactive”.
For `CCN(CC)CCNC(=O)c1ccc(N)cc1`, the Potency was “inactive”.
For `Cc1nnc(SCC2=C(C(=O)O)N3C(=O)[C@@H](NC(=O)Cn4cnnn4)[C@H]3SC2)s1`, the Potency was “inactive”.
For `C[C@@H]1O[C@@H](O[C@H]2CC[C@@]3(C)[C@H](CC[C@@H]4[C@H]3C[C@@H](O)[C@]3(C)[C@@H](C5=CC(=O)OC5)CC[C@]43O)C2)C[C@H](O)[C@@H]1O[C@H]1C[C@H](O)[C@H](O[C@H]2C[C@H](O)[C@@H](O)[C@@H](C)O2)[C@H](C)O1` (stereo in doubt), the Potency was 559 nM (active).
For `CCN(CC)C(=O)c1ccc(O)c(OC)c1`, the Potency was “inactive”.
In the case of `Cc1ncc(CO)c(CO)c1O`, the Potency is reported as “inactive”.
With `O=c1cc(O)c(Cl)c[nH]1` the Potency was “inactive”.

For `O=P(O)(O)C(O)(Cn1ccnc1)P(=O)(O)O`, the “activity change, negative = inhibition” value was 7.61% [at 24.7 µM].
